Drawing on PubChem BioAssay (Tox21), this text covers outcome and Potency for ten compounds.

Test [1] concerns the target Peroxisome proliferator-activated receptor delta (Homo sapiens) (UniProt Q03181). The test is described as follows: qHTS assay to identify small molecule agonists of the peroxisome proliferator-activated receptor delta (PPARd) signaling pathway (AID 743212; calls by dose curve). In outline: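 Cells expressing a UAS-driven beta-lactamase reporter (PPARd-bla HEK293H) were given test compounds after a 5 h settle and kept at 37 C. Reporter activity was then measured as FRET fluorescence using LiveBLAzer B/G substrate.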
On the technique in general: In qHTS, concentration-response curves come from the screen itself.

Test [2] in a line: qHTS assay to identify small molecule antagonists of the peroxisome proliferator-activated receptor delta (PPARd) signaling pathway - cell viability counter screen (AID 743213). Further: nearly all actives have a fitted effect of over 50% in size. The gist of the method:
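CellTiter-Glo was added to PPARd-bla HEK293H wells following 17 h compound treatment in the presence of 300 nM L165041. Luminescence was recorded after 30 min at room temperature.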

For test [3], the target named is Peroxisome proliferator-activated receptor delta (Homo sapiens) (UniProt Q03181). The test can be described thus: qHTS assay to identify small molecule antagonists of the peroxisome proliferator-activated receptor delta (PPARd) signaling pathway (AID 743215; active means well fitted inhibition curve with a large enough effect in the signal ratio in the repeat runs, not every such curve was filed as active; the % refers to the signal ratio;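 further: cells stimulated with agonist L165041 at 300 nM final during compound exposure; series mostly up to about 62 µM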). In outline: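 Screen format: qHTS, antagonist mode. HEK293H PPARd-bla cells received compound and 300 nM L165041 (final), 17 h, 37 C. Beta-lactamase detected via FRET substrate fluorescence, 2 h, room temperature.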
Chain of Peroxisome proliferator-activated receptor delta (Homo sapiens) (Q03181 whole entry, looked up): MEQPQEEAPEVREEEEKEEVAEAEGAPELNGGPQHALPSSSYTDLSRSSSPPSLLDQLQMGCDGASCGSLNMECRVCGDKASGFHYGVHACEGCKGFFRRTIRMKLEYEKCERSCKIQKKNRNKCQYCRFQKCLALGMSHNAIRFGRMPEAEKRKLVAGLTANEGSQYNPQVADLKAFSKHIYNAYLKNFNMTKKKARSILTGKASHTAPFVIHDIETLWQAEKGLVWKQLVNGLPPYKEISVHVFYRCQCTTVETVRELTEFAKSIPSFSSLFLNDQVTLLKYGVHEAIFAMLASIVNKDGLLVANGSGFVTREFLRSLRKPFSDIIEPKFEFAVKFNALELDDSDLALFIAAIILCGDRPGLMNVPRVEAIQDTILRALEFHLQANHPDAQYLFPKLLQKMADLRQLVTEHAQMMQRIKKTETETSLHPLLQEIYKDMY

A short description of test [4]: qHTS assay to identify small molecule agonists of the farnesoid-X-receptor (FXR) signaling pathway - cell viability counter screen (AID 743218). Further: nearly all actives have a fitted effect of over 45% in size. The gist of the method: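 Same-well cytotoxicity check on FXR-UAS-bla HEK 293T cells: 5 h attachment, 16 h compound at 37 C, CellTiter-Glo luminescence read at room temperature after 30 min.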
For test [5], the target named is Bile acid receptor (Homo sapiens) (UniProt Q96RI1). The test can be described thus: qHTS assay to identify small molecule agonists of the farnesoid-X-receptor (FXR) signaling pathway (AID 743220; active means well fitted activation curve with a large enough effect in the signal ratio in the repeat runs, not every such curve was filed as active; the % refers to the signal ratio). The gist of the method: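 FXR-UAS-bla HEK 293T cells carrying a UAS-driven beta-lactamase reporter were plated for 5 h at 37C/5% CO2, then exposed to DMSO-dissolved Tox21 10K compounds for 16 h at 37C. A LiveBLAzer B/G FRET substrate was loaded for 2 h at room temperature before fluorescence reading.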
Chain of Bile acid receptor (Homo sapiens) (Q96RI1 whole entry, looked up): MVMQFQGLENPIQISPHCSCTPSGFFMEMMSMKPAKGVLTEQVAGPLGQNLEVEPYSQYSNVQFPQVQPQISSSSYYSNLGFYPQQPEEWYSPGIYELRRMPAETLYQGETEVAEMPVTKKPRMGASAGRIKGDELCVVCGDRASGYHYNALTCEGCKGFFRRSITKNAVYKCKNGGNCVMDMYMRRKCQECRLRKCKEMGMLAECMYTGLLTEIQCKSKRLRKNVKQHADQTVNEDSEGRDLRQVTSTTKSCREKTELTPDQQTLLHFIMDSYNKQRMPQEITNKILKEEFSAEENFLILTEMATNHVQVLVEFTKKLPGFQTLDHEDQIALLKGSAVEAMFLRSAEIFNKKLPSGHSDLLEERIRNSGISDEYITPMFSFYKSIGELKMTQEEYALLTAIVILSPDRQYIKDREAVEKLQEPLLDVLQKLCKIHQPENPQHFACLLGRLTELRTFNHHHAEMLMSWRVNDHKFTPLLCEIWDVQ

The nature of test [6]: qHTS assay to identify small molecule antagonists of the farnesoid-X-receptor (FXR) signaling pathway - cell viability counter screen (AID 743221; active means well fitted cell-killing curve with a large enough effect in the repeat runs, not every such curve was filed as active; further: nearly all actives have a fitted effect of over 50% in size). The gist of the method:
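In GeneBLAzer FXR-UAS-bla HEK 293T cells stimulated with 50 uM chenodeoxycholic acid (final), compounds acted for 16 h at 37 C. Viability was assessed afterwards by CellTiter-Glo luminescence.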

Test [7] deals with Vitamin D3 receptor (Homo sapiens) (UniProt P11473). The test can be described thus: qHTS assay to identify small molecule agonists of the vitamin D receptor (VDR) signaling pathway (AID 743222; calls by dose curve). In outline:
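Using LiveBLAzer B/G FRET detection, agonism was scored in VDR-bla cells exposed overnight (16 h, 37C) to DMSO-dissolved compounds; substrate incubation was 2 h at room temperature.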

Test [8] shares this target. The test is described as follows: qHTS assay to identify small molecule antagonists of the vitamin D receptor (VDR) signaling pathway (AID 743223; active means well fitted inhibition curve with a large enough effect in the signal ratio in the repeat runs, not every such curve was filed as active; the % refers to the signal ratio). The gist of the method:
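Agonist 1alpha,25-dihydroxyvitamin D3 (3 nM in well) was added with each compound to VDR-bla cells preincubated 4 h. Cells stood 16 h at 37C, then FRET substrate 2 h at room temperature; fluorescence intensity recorded.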

Test [9] can be described thus: qHTS assay to identify small molecule agonists of the vitamin D receptor (VDR) signaling pathway - cell viability counter screen (AID 743224). Further: series mostly up to about 63 µM; nearly all actives have a fitted effect of over 50% in size. The gist of the method: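 Counter screen for cytotoxicity: VDR-bla cells at 2,000 cells/well, 16 h compound exposure, then CellTiter-Glo luminescence after the beta-lactamase measurement.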
Test [10] in a line: qHTS assay to identify small molecule antagonists of the vitamin D receptor (VDR) signaling pathway - cell viability counter screen (AID 743225). Further: nearly all actives have a fitted effect of over 50% in size. The gist of the method: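 Luminescent cell viability (CellTiter-Glo) in VDR-bla HEK 293T cells after 16 h compound exposure at 37C in the presence of 3 nM final 1-alpha,25-dihydroxy vitamin D3.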
Test [11] in a line: qHTS assay to identify small molecule agonists of the NFkB signaling pathway - cell viability counter screen (AID 1159515; calls by dose curve; further: series mostly up to about 61 µM; nearly all actives have a fitted effect of over 55% in size). The gist of the method: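 Counter screen run alongside the NFkB-bla agonist assay: ME-180 reporter cells exposed to compounds for 5 hr, then lysed with CellTiter-Glo in the same wells. Luminescence, read after 30 min, reflects viable cells.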
A short description of test [12]: qHTS assay to identify small molecule agonists of the endoplasmic reticulum stress response signaling pathway (AID 1159516; active means well fitted activation curve with a large enough effect in the signal ratio in the repeat runs, not every such curve was filed as active; the % refers to the signal ratio). In outline: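 For this screen, HeLa cells stably carrying beta-lactamase under the ER stress response element received test compounds, positive controls or DMSO for 5 hr at 37 C; B/G FRET substrate was then added and dual-wavelength emission recorded.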

Test [13] is described as follows: qHTS assay to identify small molecule agonists of the endoplasmic reticulum stress response signaling pathway - cell viability counter screen (AID 1159517; calls by dose curve). The gist of the method: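 Cpd-treated ESRE-bla HeLa (5 hr, 37 C) → LiveBLAzer 2 hr RT → CellTiter-Glo 30 min RT → luminescence.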
Test [14] in a line: qHTS assay to identify small molecule antagonists of the retinoid-related orphan receptor gamma (ROR-gamma) signaling pathway - cell viability counter screen (AID 1159520). Further: nearly all actives have a fitted effect of over 50% in size. In outline:
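Tet-on ROR gamma CHO cells (1,000/well) were plated 4 hr, given compounds in DMSO for 2 hr at 37 C, then induced with 1 uM final doxycycline for 16 hr. Viability was read as ATP by CellTiter-Glo luminescence after 30 min.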

Test [15] has as its target Nuclear receptor ROR-gamma (Homo sapiens) (UniProt P51449). The test can be described thus: qHTS assay to identify small molecule antagonists of the retinoid-related orphan receptor gamma (ROR-gamma) signaling pathway (AID 1159521). The gist of the method:
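CHO cells expressing RORγ under a TET-on promoter, luciferase under RORE control. Dox 1 uM final, 16 h; compounds added 2 h prior. Luminescence decrease measured.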

The nature of test [16]: qHTS assay to identify small molecule agonists of the AP-1 signaling pathway (AID 1159526; calls by dose curve).
Test [17] deals with Retinoic acid receptor RXR-alpha (Homo sapiens) (UniProt P19793). The test is described as follows: qHTS assay to identify small molecule agonists of the RXR signaling pathway (AID 1159527; calls by dose curve; further: nearly all actives have a fitted effect of over 35% in size). In outline:
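Beta-lactamase reporter assay, agonist format. Engineered HEK 293T line, charcoal-stripped FBS at 2%, overnight (16 hr) exposure, fluorescence at 460 and 530 nm after 405 nm excitation.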

The nature of test [18]: qHTS assay to identify small molecule agonists of the peroxisome proliferator-activated receptor delta (PPARd) signaling pathway - cell viability counter screen (AID 743211). Further: nearly all actives have a fitted effect of over 55% in size. Further: potency means the concentration at half of the fitted maximal effect. The gist of the method: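 Luminescent ATP viability assay (CellTiter-Glo, 30 min RT) in UAS-bla HEK293H cells carrying the PPAR delta reporter construct, 3000 cells/well, after a 17 h compound treatment at 37 C.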

A short description of test [19]: qHTS assay to identify small molecule agonists of the AP-1 signaling pathway - cell viability counter screen (AID 1159525; calls by dose curve; further: nearly all actives have a fitted effect of over 55% in size). In outline:
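Each titration point was normalised to DMSO and tetra n-octyl ammonium bromide controls. The read was Cell Titer Glo luminescence after 30 min at RT, following 5 h compound exposure of ME-180 AP-1-bla cells at 37 °C.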

Test [20] addresses Bile acid receptor (Homo sapiens) (UniProt Q96RI1). The test can be described thus: qHTS assay to identify small molecule antagonists of the farnesoid-X-receptor (FXR) signaling pathway (AID 743217; active means well fitted inhibition curve with a large enough effect in the signal ratio in the repeat runs, not every such curve was filed as active; the % refers to the signal ratio). In outline: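 Quantitative HTS, beta-lactamase reporter format: FXR-UAS-bla HEK 293T cells co-treated 16 h at 37 °C with compounds and 50 uM final chenodeoxycholic acid, then read by B/G FRET fluorescence.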

Structures are written as SMILES. Results filed as inconclusive are left out. The source made the active and inactive calls. Unless noted, the call rests on the fitted dose curve; in most records, active means well fitted curve in the direction sought with a large enough effect in the repeat runs; inconclusive means weak or mixed curves; inactive means no such curve, though single readings can be large; an effect the other way counts as inactive or inconclusive.

Chain of Vitamin D3 receptor (Homo sapiens) (P11473 whole entry, looked up): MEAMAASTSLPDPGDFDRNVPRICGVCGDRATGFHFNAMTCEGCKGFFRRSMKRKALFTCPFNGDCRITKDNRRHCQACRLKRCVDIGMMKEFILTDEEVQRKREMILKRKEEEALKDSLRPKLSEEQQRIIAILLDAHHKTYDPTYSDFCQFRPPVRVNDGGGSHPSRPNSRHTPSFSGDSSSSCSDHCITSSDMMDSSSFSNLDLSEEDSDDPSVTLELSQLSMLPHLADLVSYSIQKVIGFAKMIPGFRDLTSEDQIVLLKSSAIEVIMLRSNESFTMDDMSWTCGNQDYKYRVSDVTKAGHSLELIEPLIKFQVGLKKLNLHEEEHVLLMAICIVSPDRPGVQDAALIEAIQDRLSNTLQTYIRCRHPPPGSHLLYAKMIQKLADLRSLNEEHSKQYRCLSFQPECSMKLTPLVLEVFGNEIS
Chain of Retinoic acid receptor RXR-alpha (Homo sapiens) (P19793 whole entry, looked up): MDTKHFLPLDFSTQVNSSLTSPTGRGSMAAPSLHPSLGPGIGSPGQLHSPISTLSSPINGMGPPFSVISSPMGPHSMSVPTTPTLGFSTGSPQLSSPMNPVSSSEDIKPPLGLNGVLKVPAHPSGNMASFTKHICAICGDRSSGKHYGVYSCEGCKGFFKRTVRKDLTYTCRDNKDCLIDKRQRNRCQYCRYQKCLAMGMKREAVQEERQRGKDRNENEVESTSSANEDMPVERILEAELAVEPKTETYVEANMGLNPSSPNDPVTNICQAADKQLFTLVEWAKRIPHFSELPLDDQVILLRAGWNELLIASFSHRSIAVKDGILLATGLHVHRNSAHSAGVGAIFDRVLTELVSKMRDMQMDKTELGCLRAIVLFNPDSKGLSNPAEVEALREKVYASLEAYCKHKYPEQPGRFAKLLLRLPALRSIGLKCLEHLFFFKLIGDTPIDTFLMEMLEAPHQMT

As for `CCOC(=O)C1=NN(c2ccccc2)C(=O)C1`, the result in test [1], in test [3], in test [5], in test [7] and in [13] was inactive. Further, the Potency result in test [2], in test [4], in [6], in [8], in test [9] and in test [10] was “inactive” in each case. The Potency entry in test [11], in test [12], in [14], in [15], in [16] and in test [17] was “inactive” throughout.

Turning to `CCC(=O)OC(C)(C)C1CC=C(C)CC1` (centres undefined), the Potency result in test [18], in test [2], in test [6], in test [9], in [10] and in [11] was “inactive” in each case. Besides, the Potency result in [12], in [14], in [15] and in [16] was “inactive” in each case. The outcome in test [1], in test [5] and in test [13] was inactive.

On to `C=CCCCCCC`, for which the Potency result in test [18], in test [2], in test [4], in test [11], in test [12] and in test [14] was “inactive” throughout. Further, the Potency result in test [15] and in test [19] was “inactive” each time. The compound was classed as inactive in test [5] and in [13].

Consider `O=C=NC1CCC(CC2CCC(N=C=O)CC2)CC1` (centres undefined), for which the compound was called inactive in test [1], in test [7] and in [13]. Further, the Potency entry in [2], in [8], in [9], in test [11], in [12] and in test [14] was “inactive” in each case. Further, the Potency entry in [15] and in test [16] was “inactive” throughout.

Turning to `CN(C)C/C=C(/c1ccc(Br)cc1)c1cccnc1`, the Potency entry in test [2], in [4], in [6], in test [8], in test [9] and in test [10] was “inactive” in each case. For the same compound, the Potency entry in test [11], in [12], in test [14], in [15], in test [16] and in test [17] was “inactive” each time. For the same compound, the outcome in test [7] and in test [13] was inactive.

For `ClC(Cl)(Cl)c1ccc(C(Cl)(Cl)Cl)cc1`, the Potency result in test [18], in test [2], in [4], in test [6], in [8] and in test [9] was “inactive” in each case. Further, the Potency result in [11], in test [12], in test [14], in test [15] and in [19] was “inactive” each time. Besides, the outcome in test [7] and in [13] was inactive.

`COc1ccc(OC)c(OC)c1`: the Potency entry in test [2], in [4], in test [6], in [9], in test [10] and in [11] was “inactive” throughout. The Potency result in test [12], in test [14], in [15] and in test [16] was “inactive” throughout. Besides, the result in test [20], in test [5], in test [7] and in test [13] was inactive.

For `CC(C)CCCCCCOC(=O)c1ccc(C(=O)OCCCCCCC(C)C)c(C(=O)OCCCCCCC(C)C)c1`, the Potency entry in test [18], in test [2], in test [6], in [8], in test [9] and in [10] was “inactive” in each case. For the same compound, the Potency result in test [11], in [12], in test [14], in test [15] and in test [16] was “inactive” each time. For the same compound, the compound was called inactive in test [1], in test [3], in [7] and in [13].

Consider `CCCOc1ccc2nc(NC(=O)OC)[nH]c2c1`, for which the Potency result in test [18], in [2], in [4], in [6], in [9] and in test [11] was “inactive” each time. The Potency result in test [12], in test [14], in test [15] and in test [19] was “inactive” in each case. Moreover, the result in [1], in test [7] and in test [13] was inactive.

Regarding `CN(C)CC/C=C1\c2ccccc2COc2ccccc21`, in test [18], the Potency is 26.6 µM (active). Further, the compound was called inactive in test [20], in test [5], in test [7] and in test [13]. Moreover, the Potency entry in test [6], in test [8], in [9], in [10], in test [11] and in test [12] was “inactive” in each case. Moreover, the Potency result in test [14], in test [15] and in [19] was “inactive” in each case.
